From PubChem BioAssay (NCI) come the findings set out here.

Test [1] is described as follows: NCI Yeast Anticancer Drug Screen. Data for the rad50 strain (AID 155).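 Also: 0% = growth of vehicle-only cultures of the same strain.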 The note with it: S. cerevisiae rad50 strain growth inhibition; at 50.0 µM; active compounds read high. The method in brief: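 Compounds were tested on a yeast strain with an engineered DNA damage repair alteration; the reported value is growth inhibition normalised to vehicle treatment.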
The nature of test [2]: NCI Yeast Anticancer Drug Screen. Data for the mec2-1 strain (AID 157). The note with it: S. cerevisiae mec2-1 strain, at 50.0 µM, active compounds read high. The method in brief: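 Cells of the genetically defined mec2-1 yeast strain are incubated with test compound. Inhibition of growth is calculated against vehicle-treated controls.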
Test [3] can be described thus: NCI Yeast Anticancer Drug Screen. Data for the sgs1 mgt1 strain (AID 161).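 Also: 0% = growth of cultures given vehicle only.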 The note with it: S. cerevisiae sgs1 mgt1 strain, at 50.0 µM, active compounds read high. In outline: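 Genetically altered yeast, compound exposure, growth inhibition relative to vehicle.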
Test [4] can be described thus: NCI Yeast Anticancer Drug Screen. Data for the cln2 rad14 strain (AID 165).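 Also: 0% = growth equal to vehicle treated cultures.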 The note with it: S. cerevisiae cln2 rad14 strain, at 50.0 µM, active compounds read high. In outline:
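The screen exposed genetically defined yeast (cln2 rad14) to test compounds and scored growth inhibition relative to vehicle-treated controls.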

Test [5] can be described thus: NCI Yeast Anticancer Drug Screen. Data for the bub3 strain (AID 167). The note with it: S. cerevisiae bub3 mutant strain, at 50.0 µM, active compounds read high. The method in brief:
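Growth of a checkpoint-deficient yeast mutant is measured after compound exposure. Values represent inhibition relative to vehicle.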

A short description of test [6]: NCI Yeast Anticancer Drug Screen. Data for the mlh1 rad18 strain (AID 175). As to conditions: S. cerevisiae mlh1 rad18 strain growth inhibition; at 50.0 µM; active compounds read high. In outline: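 Compound-treated yeast growth, normalised to vehicle controls. Strain bears defined DNA repair mutations.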

About 79,000 compounds went through this panel and 15% of them were active in at least one assay; those are over-represented in the sample as a whole. Values without a mark were called inactive. The source made the active and inactive calls. Rule as the data show it: active = growth inhibition above about 70%; inactive = the rest.

For `CN(N)C(=O)NCCCl`, the growth inhibition in test [1] was -9.1%; in test [2], -4.6%; in test [3], 8.25%; in test [4], 13.4%; in test [5], -28%; in test [6] it was -1.8%.

Turning to `O=C(O)c1c(Br)c(Br)c(Br)c(Br)c1C1c2ccc(O)cc2Oc2cc(O)ccc21`, the growth inhibition in test [1] was 20.4%; in test [2], 25%; in test [3], 35%; in test [4] it was -7.75%; in test [5], -2.6%; in test [6] it was 26.6%.

Turning to `O=C(C1CC=CCC1C(=O)N1CCCCC1)N1CCCCC1` (stereo unspecified), the growth inhibition in test [1] is 11.1%; in test [2] it was -8.65%; in test [3], -6.2%; in test [4], -3.7%; in test [5] it was 9.1%; in test [6], -16.9%.

`CC(C)N(CCC#N)C(=S)Nc1cccc2ccccc12`: the growth inhibition in test [1] was 17.1%; in test [2] it was 10.1%; in test [3], 19.6%; in test [4] it was 14.9%; in test [5] it was 12.2%; in test [6], -8.2%.

Turning to `O=C(NC(=O)c1c(F)cccc1F)Nc1cccc(C(F)(F)F)c1`, the growth inhibition is 8.55% in test [1]; 6.15% in test [2]; 3.9% in test [3]; 6.75% in test [4]; -3.3% in test [5]; 10.7% in test [6].

For the molecule `CCOC(=O)/C(C#N)=C/c1ccc([N+](=O)[O-])cc1`, the growth inhibition in test [1] was 19.2%; in test [2], -2.75%; in test [3] it was 14.5%; in test [4], -5.6%; in test [5], 0.35%; in test [6], 8.4%.

As to `Cc1ccc(S(=O)(=O)/C(=C/c2ccccc2)CC(=O)c2ccccc2)cc1`, the growth inhibition is 9.05% in test [1]; 6.55% in test [2]; -22.1% in test [3]; -18.4% in test [4]; 11.1% in test [5]; 17% in test [6].

Consider `CN(C)CCSCC(=O)N1c2ccccc2Sc2ccccc21`, for which the growth inhibition is -7.7% in test [1]; -8.5% in test [2]; -5.8% in test [3]; -41.2% in test [4]; 3% in test [5]; -4.8% in test [6].

Turning to `CCn1c2ccc(C(=O)CCCN(C)C)cc2c2cc(C(=O)CCCN(C)C)ccc21`, the growth inhibition in test [1] is 5.15%; in test [2] it was -33.3%; in test [3], 8.5%; in test [4] it was 4.05%; in test [5], 14.2%; in test [6], -21.9%.

With `O=C(O)CCN(CCC(=O)O)S(=O)(=O)c1ccccc1`, the growth inhibition in test [1] is -4.55%; in test [2], -43.4%; in test [3], -4.65%; in test [4], -103%; in test [5], -17.6%; in test [6] it was 22.9%.

Consider `ClC(Cl)(Cl)CC(Br)c1ccccc1` (stereo unspecified), for which the growth inhibition in test [1] was -1.55%; in test [2], -8.8%; in test [3], 7.55%; in test [4], -22.9%; in test [5], -6.9%; in test [6] it was 2.25%.

Consider `O=C(Nc1ccc(Cl)cc1Cl)C(=O)C(C(=O)c1ccc2ccccc2c1)C1OC(=O)c2ccccc21` (stereo unspecified), for which the growth inhibition in test [1] was 13.4%; in test [2] it was 21.6%; in test [3], 2.7%; in test [4], 15.9%; in test [5], -12.6%; in test [6] it was -6.45%.

In the case of `CC(NNC(=S)N1CCCC1)c1cccc[n+]1[O-]` (stereo unspecified), the growth inhibition in test [1] is 3.4%; in test [2], -2.85%; in test [3], 8.4%; in test [4], -4.9%; in test [5] it was 8.3%; in test [6], 13.9%.

Take `CC(=O)c1ccc(C(=O)c2cccnc2)cc1`: the growth inhibition was -17% in test [1]; -9.2% in test [2]; -0.4% in test [3]; -49.3% in test [4]; -14.7% in test [5]; 7.4% in test [6].

In the case of `Cc1cc(C)c2nccc(/C=C/c3ccc(N(C)C)cc3)c2c1`, the growth inhibition was -15.3% in test [1]; 0.4% in test [2]; -15.5% in test [3]; -27.2% in test [4]; -19.4% in test [5]; -6.95% in test [6].

Consider `O=c1cc(NCc2c(Cl)cccc2[N+](=O)[O-])[nH]c(=O)[nH]1`, for which the growth inhibition in test [1] is -8.8%; in test [2] it was 37.5%; in test [3], 14.7%; in test [4] it was -7.9%; in test [5], 15%; in test [6], -5.3%.

In the case of `BrCC1=CC(c2ccccc2)(c2ccccc2)c2ccccc21`, the growth inhibition in test [1] is 96.2% (active); in test [2], 97% (active); in test [3] it was 97.3% (active); in test [4], 94.3% (active); in test [5] it was 96.2% (active); in test [6], 96.1% (active).

`CCCc1cc(OC(=O)c2c(O)cc(OC)cc2CCC)cc(O)c1C(=O)O`: the growth inhibition in test [1] is 35.1%; in test [2], 44.1%; in test [3], 15.9%; in test [4] it was 49.2%; in test [5] it was 32%; in test [6], 24.5%.

`S=C(S)N1CCN(c2cccc(Cl)c2)CC1`: the growth inhibition in test [1] was 40.2%; in test [2] it was 16.1%; in test [3], 58.5%; in test [4], 44.7%; in test [5] it was 47.1%; in test [6], 70.5% (active).

Take `CC(C)(C)OC(=O)N1CC(C)(C)N2C(=O)C3(CCCO3)C12` (stereo unspecified): the growth inhibition was -4.3% in test [1]; -9.85% in test [2]; -7.15% in test [3]; -0.4% in test [4]; -16.6% in test [5]; 5.65% in test [6].

Turning to `C/C(=N\[N+](C)(C)C)c1ccc(C)c(C)c1`, the growth inhibition in test [1] was 9.45%; in test [2] it was -38%; in test [3] it was -23.2%; in test [4] it was 17.9%; in test [5], -56.2%; in test [6] it was -5%.
